# Data as given in PubChem BioAssay (NCATS).
# Results filed as inconclusive are left out. Entries that show only a call come without a potency. Activity calls are given as the source filed them. Calls come from the whole dose curve; as a rule, active = well fitted cell-killing curve with a large enough effect; inconclusive = small, poorly fitted or top-dose-only effect, or effect the other way; inactive = flat fitted curve, though single readings scatter.
# Test system: PA-1
# Experiment: Primary qHTS to identify gynecologic anti-cancer compounds using libraries of approved drugs and bioactive compounds (AID 1345084); note: nearly all actives have a fitted effect of over 55% in size
# Details: Gynecologic cancer cell panel viability, ATPlite luminescence, 48 h; series mostly up to 57.5 µM
# How it was run: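 Cells, 1,000 per well, plated 16 h, then exposed 48 h at 37 C to compounds. Viability by ATPlite luminescence after 15 min at room temperature.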
Compound,Potency,"activity change, negative = cytotoxicity"
CC12CCC(C(OC3OC(COC4OCC(O)(CO)C4O)C(O)C(O)C3O)C1)C(C)(C)O2 (stereo not drawn),inactive,
O=C(/C=C\c1ccc(O)cc1)N[C@@H](Cc1ccc(O)cc1)C(=O)O,inactive,
O=C(O)c1cccc(S(=O)(=O)N2CCc3ccccc3C2)c1,inactive,
C[C@@H]1O[C@@H](O[C@H]2[C@H](O)[C@@H](O[C@@H]3O[C@H](CO)[C@@H](O)[C@H](O[C@@H]4O[C@H](CO)[C@@H](O)[C@H](O)[C@H]4O)[C@H]3O)[C@H](O[C@H]3CC[C@@]4(C)C(=CC[C@@H]5C4CC[C@@]4(C)C5C[C@@H]5OC6(CC[C@@](C)(CO[C@@H]7O[C@H](CO)[C@@H](O)[C@H](O)[C@H]7O)O6)[C@@H](C)[C@@H]54)C3)O[C@@H]2CO)[C@H](O)[C@H](O)[C@H]1O (stereo partly drawn),,-4.89% [at 6.55 µM] (inactive)
COc1ccc(/C=C/C(=O)O[C@H]2[C@H](O[C@H]3[C@@H]4C=CO[C@@H](O[C@@H]5O[C@H](CO)[C@@H](O)[C@H](O)[C@H]5O)[C@@H]4[C@@]4(CO)O[C@@H]34)O[C@@H](C)[C@H](O)[C@H]2OC(C)=O)cc1,inactive,
COC(=O)C12C(=O)C(C)=C(O)C1(C)C(C)=CC1C3(CO)CCC(O)C(C)(C)C3CCC12C (stereo not drawn),inactive,
C=C1[C@H](OC(C)=O)[C@H]2[C@@H](OC(C)=O)[C@](C)(OC(C)=O)C[C@]2(OC(C)=O)C(=O)[C@H](C)/C=C/C(C)(C)C(=O)[C@H](OC(=O)C(C)C)[C@H]1OC(C)=O,inactive,
COC(=O)N(C)c1c(N)nc(-c2nn(Cc3ccccc3F)c3ncccc23)nc1N,inactive,
